# Reference: article PMC4081663, “Single-Nucleotide Mutation Matrix of NF-κB”
# Target: NF-kB p50 homodimer (Homo sapiens, UniProt P19838 1-433)
# Test: bimolecular dsDNA microarray; Bimolecular dsDNA microarray on aldehyde glass; probes annealed in 10 mM Tris-HCl pH 8.0, 100 mM NaCl, 1 mM EDTA; binding buffer and temperature as in ref 16, not stated; high values mean tight binding
# Settings: protein: commercial; tags: Cy3-labeled for microarray; chain copies: 2; label: 5' amino linker to the slide; dsDNA, one strand shown
# Chain of NF-kB p50 homodimer (P19838 1-433): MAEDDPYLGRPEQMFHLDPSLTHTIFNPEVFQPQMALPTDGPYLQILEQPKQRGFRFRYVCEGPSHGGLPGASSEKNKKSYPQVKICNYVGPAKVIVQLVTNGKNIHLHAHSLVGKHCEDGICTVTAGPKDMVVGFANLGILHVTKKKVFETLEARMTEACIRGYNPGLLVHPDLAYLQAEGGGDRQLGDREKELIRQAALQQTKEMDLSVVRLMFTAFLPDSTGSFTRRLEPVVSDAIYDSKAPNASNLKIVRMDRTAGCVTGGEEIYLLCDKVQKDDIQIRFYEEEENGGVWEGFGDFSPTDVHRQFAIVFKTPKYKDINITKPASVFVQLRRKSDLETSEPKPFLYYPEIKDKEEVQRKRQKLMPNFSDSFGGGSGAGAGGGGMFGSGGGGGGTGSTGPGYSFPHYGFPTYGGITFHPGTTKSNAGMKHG
row,Sequence,binding signal [a.u.]
1,GGGACTTGCC,18.8
2,GGGACTTTCG,24.6
3,GGGACTGTCC,32.4
4,GGGACTCTCC,24.8
5,GGGACTATCC,20
6,GGGTCTTTCC,28.6
7,GGGCCTTTCC,20.5
8,GAGACTTTCC,16.7
9,GGGACTTTCC,52.8
10,GGCACTTTCC,19.2
11,GCGACTTTCC,12.5
12,GGGACTTTCA,24.7
13,GGGACTTACC,25.4
14,TGGACTTTCC,22.8
15,GGGACTTCCC,60.9
16,GGGACTTTCT,20.2

row,Sequence,binding signal [a.u.]
1,GGGACATTCC,26.5
2,GGGACCTTCC,19.8
3,GGAACTTTCC,31.4
4,GGGACGTTCC,25
5,GGGACTTTAC,38.1
6,CGGACTTTCC,19.8
7,GGGGCTTTCC,49.7
8,GGGATTTTCC,58.5
9,GGGACTTTGC,22.9
10,GGGAATTTCC,57.5
11,AGGACTTTCC,21.1
12,GGTACTTTCC,46.1
13,GTGACTTTCC,20.4
14,GGGAGTTTCC,55.8
15,GGGACTTTTC,29.6
